“And” between values parts separate entries of the source, which are not always exact repeats. Equal values may be shown once. Inconclusive results are not listed. A call without a number means that no potency is given here. Unmarked numbers belong to inactive results. The source made the active and inactive calls. Calls follow the shape of the dose curve; as a rule, active = well fitted activation curve with a large enough effect in the repeat runs; inconclusive = weak or mixed curves; inactive = flat fitted curve, though single readings scatter.

Experimental findings from PubChem BioAssay (Tox21) are described below.
Potency is read from the fitted curve at half-maximal effect.

The assay is described as follows: A CellTox Green Cytotoxicity Assay to monitor cytotoxicity in HEK293 cells - 24 hour (AID 1224875). Also: nearly all actives have a fitted effect of over 45% in size. Conditions: CellTox Green fluorescence; series mostly up to 76.8 µM; activity change: at the top concentration. The text has this: National Center for Advancing Translational Sciences [NCATS]
NIH Chemical Genomics Center [NCGC]
U.S. Environmental Protection Agency [EPA]
National Institutes of Environmental Health Sciences [NIEHS]
National Toxicology Program [NTP]
Cell-based models are critical for drug discovery. Determining the natural cytotoxic effects resulting from test compounds is an essential research activity. A CellTox Green Cytotoxicity Assay to monitor cytotoxicity in real time of continues cell culture during 40 hours of the compound treatment was used to screen Tox21 10K library compounds in Hek293 cells. CellTox Green Cytotoxicity Assay is a nonlytic, homogeneous, biofluorescent method to measure cytotoxicity in cell culture after experimental manipulation. The assay system uses a proprietary asymmetric cyanine dye that is excluded from viable cells but preferentially stains the dead cell's DNA. […] Viable cells produce no appreciable increases in fluorescence. Therefore, the fluorescence signal produced by the binding interaction with dead cell DNA is proportional to cytotoxicity.
The mixture of Hek293 cell suspension and reagents were dispensed at 600cells/6 ul/well in 1536-well tissue culture treated black solid bottom plates using a Multidrop dispenser. After the assay plates were incubated at a 37 C/5% CO2 incubator for 5 hours, 23 nL of compounds dissolved in DMSO, positive and negative controls was transferred to the assay plate by a pintool work station. The plates were incubated at 37 C for 40 hours. The fluorescence intensity were measured at 0h, 8h, 16h, 24h, 32h and 40h time points using ViewLux plate reader during compound treatment.
Take `CCOc1cc(C=O)ccc1O`: the Potency entry was “inactive”.

Turning to `C1=Cc2cccc3cccc1c23`, the Potency is 49 µM (active).

In the case of `CCN(CC)C(=O)/C(Cl)=C(\C)OP(=O)(OC)OC`, the Potency entry is “inactive”.

With `S=C1NCCN1`, the Potency entry is “inactive”.

For `CCC(=O)O[C@H]1CC[C@H]2[C@@H]3CCC4=CC(=O)CC[C@]4(C)[C@H]3CC[C@]12C`, the Potency was 19.5 µM (active) and 5.35 µM (active).

For the compound `Brc1ccc(Oc2cc(Br)c(Br)cc2Br)c(Br)c1`, the Potency result was “inactive”.

Consider `NCc1cccnc1`, for which the Potency result is “inactive”.

In the case of `N#Cc1cc(Br)c(O)c(Br)c1`, the Potency entry was “inactive”.

As to `C#CCOS(=O)OC1CCCCC1Oc1ccc(C(C)(C)C)cc1` (stereo not given), the Potency entry is “inactive”.

For `NNC(=S)NN`, the Potency entry was “inactive”.

Turning to `NNC(N)=S`, the “activity change” value is -14.5%.

Regarding `CCCCC(CC)COC(=O)Cl` (stereo not given), the Potency result was “inactive”.

Consider `CCOc1cc(Oc2ccc(C(F)(F)F)cc2Cl)ccc1[N+](=O)[O-]`, for which the Potency result is “inactive”.

In the case of `CCCCOCCOP(=O)(OCCOCCCC)OCCOCCCC`, the Potency result is “inactive”.

Take `c1ccc(P(c2ccccc2)c2ccccc2)cc1`: the Potency result was “inactive”.

In the case of `CNC(=O)Oc1cccc2c1OC(C)(C)O2`, the “activity change” value is -1.24%.

Consider `COP(=S)(OC)Oc1ccc([N+](=O)[O-])cc1`, for which the Potency entry is “inactive”.

In the case of `CCC(C)c1cc([N+](=O)[O-])cc([N+](=O)[O-])c1O` (stereo not given), the Potency entry is “inactive”.

With `c1ccc(NNc2ccccc2)cc1`, the Potency was 24.5 µM (active).

With `Nc1ccc(Cl)cc1N`, the Potency was 24.5 µM (active).

For the compound `O=C(O)CC[N+](=O)[O-]`, the Potency result was “inactive”.

Regarding `COP(=O)(OC)OC`, the “activity change” value was -15.3%.

In the case of `Oc1cc(Cl)c(Cl)cc1Cl`, the Potency result is “inactive”.

As to `Cc1cc(Cl)ccc1OCCCC(=O)O`, the Potency result was “inactive”.

Turning to `N[C@@H](Cc1ccc(N(CCCl)CCCl)cc1)C(=O)O`, the Potency entry is “inactive”.

For the compound `Cc1ccc(OP(=O)(Oc2ccc(C)cc2)Oc2ccc(C)cc2)cc1`, the Potency result is “inactive”.

Regarding `O=P(Oc1ccccc1)(Oc1ccccc1)Oc1ccccc1`, the Potency result is “inactive”.

`COP(=S)(OC)Oc1cc(Cl)c(Cl)cc1Cl`: the Potency entry was “inactive”.

For the compound `c1ccc(N=Nc2ccccc2)cc1`, the “activity change” value is 21.7%.

In the case of `CCCCCCCCOC(=O)c1ccccc1C(=O)OCCCCCCCC`, the “activity change” value is 16.3%.

`COc1ccc(C=O)cc1`: the Potency entry is “inactive”.

With `c1nc[nH]n1`, the Potency result was “inactive”.

Take `CC1(C)C(C=C(Cl)Cl)C1C(=O)OC(C#N)c1cccc(Oc2ccccc2)c1` (stereo not given): the Potency result is “inactive”.

For `O=C1C=CC(=O)C=C1`, the Potency result was “inactive”.

As for `C=CCN(CC=C)C(=O)C(Cl)Cl`, the Potency result was “inactive”.

Take `Nn1cnnc1`: the Potency entry is “inactive”.

Turning to `Cc1cc(C)cc(C)c1`, the Potency entry was “inactive”.

For `Oc1cc(Cl)ccc1Oc1ccc(Cl)cc1Cl`, the Potency is 22.4 µM (active).

Turning to `CC(C)c1ccc(CO)cc1`, the Potency result is “inactive”.

For the compound `Nc1c(Cl)cc([N+](=O)[O-])cc1Cl`, the Potency result was “inactive”.
